From the supplement of paper PMC12494721
Counter-ions that a name gives are not always drawn.

What was measured:
Details in all cases: incubation time: 27 h, anaerobic, 37 °C;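 for the amine columns active = adjusted P below 0.05 in both replicates with a change the same way and a mean fold change under 0.8 or over 1.25; inactive = the rest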
[1] = tested on: Clostridium sporogenes DSM 1664; test: growth (OD595) fold change vs plate DMSO controls (fold change (ratio)); higher = more growth
Outline: (§1)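 Absorbance at 595 nm was read after shaking the anaerobic mGAM cultures, which had grown in 96-well plates for 27 h at 37 °C. After blank subtraction and background correction against 20 µM compound solutions in water, a calibration factor of 5 gave OD values. Growth is the fold change against the median of the plate's DMSO controls. Values are the mean of 2 biological replicates, with fold changes above 1.5 set to NA.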

Escherichia coli IAI1 [2] = test: as above
Outline: as §1

[3] = tested on: Klebsiella aerogenes DSM 30053; test: as above
Outline: as §1

[4] = tested on: Ruminococcus gnavus DSM 108212; test: as above
Outline: as §1

[5] = tested on: Klebsiella aerogenes DSM 30053; test: fold change of Histamine concentration vs plate DMSO controls (fold change (ratio)); higher = more amine produced, active = hit call of the paper (significant change in both replicates, either direction)
Outline: (§2)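 In 80 µL wells, cultures of four gut bacterial strains in mGAM started at OD 0.1 before a 1:1 dilution and grew anaerobically at 37 °C for 27 h. Compounds were added to 20 µM final, except sweeteners at 50 µM final. After extraction of whole cultures with cold acetonitrile/methanol plus 0.1% formic acid and centrifugation, amines were measured by LC–triple-quadrupole MS in dynamic MRM mode against external calibration curves, with within-batch drift correction. Values give fold change over DMSO controls on the same plate, averaged across 2 biological replicates.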

[6] = tested on: Clostridium sporogenes DSM 1664; test: fold change of Tryptamine concentration vs plate DMSO controls (fold change (ratio)); higher = more amine produced, active = hit call of the paper (significant change in both replicates, either direction)
Outline: as §2

[7] = tested on: Ruminococcus gnavus DSM 108212; test: as above
Outline: as §2

Escherichia coli IAI1 [8] = test: fold change of Putrescine concentration vs plate DMSO controls (fold change (ratio)); higher = more amine produced, active = hit call of the paper (significant change in both replicates, either direction)
Outline: as §2

[9] = tested on: Klebsiella aerogenes DSM 30053; test: as above
Outline: as §2

Escherichia coli IAI1 [10] = test: fold change of Cadaverine concentration vs plate DMSO controls (fold change (ratio)); higher = more amine produced, active = hit call of the paper (significant change in both replicates, either direction)
Outline: as §2

[11] = tested on: Klebsiella aerogenes DSM 30053; test: as above
Outline: as §2

[12] = tested on: Ruminococcus gnavus DSM 108212; test: fold change of 2-Phenylethylamine concentration vs plate DMSO controls (fold change (ratio)); higher = more amine produced, active = hit call of the paper (significant change in both replicates, either direction)
Outline: as §2

Compound | growth [1] | growth (Escherichia coli IAI1 [2]) | growth [3] | growth [4] | fold change of Histamine concentration [5] | fold change of Tryptamine concentration [6] | fold change of Tryptamine concentration [7] | fold change of Putrescine concentration (Escherichia coli IAI1 [8]) | fold change of Putrescine concentration [9] | fold change of Cadaverine concentration (Escherichia coli IAI1 [10]) | fold change of Cadaverine concentration [11] | fold change of 2-Phenylethylamine concentration [12]
O=S(=O)([O-])NC1CCCCC1.[Na+] [Sodium cyclamate] (50 µM) | 1.01 | 1.02 | 0.974 | 1.03 | 1.04 (inactive) | 1.01 (inactive) | 1.01 (inactive) | 1.03 (inactive) | 1.02 (inactive) | 1.05 (inactive) | 1 (inactive) | 1.02 (inactive)
CC(=O)OC(C)C[N+](C)(C)C (configuration not stated) [Methacholine chloride] (20 µM) | 0.962 | 1.02 | 0.965 | 0.97 | 0.992 (inactive) | 1.01 (inactive) | 1.06 (inactive) | 1.09 (inactive) | 1 (inactive) | 0.985 (inactive) | 0.989 (inactive) | 1.08 (inactive)
COc1cc(NS(=O)(=O)c2ccc(N)cc2)ncn1 [Sulfamonomethoxine] (20 µM) | 1.06 | 0.996 | 0.978 | 1.09 | 1.11 (inactive) | 0.982 (inactive) | 0.944 (inactive) | 0.911 (inactive) | 1.02 (inactive) | 1.03 (inactive) | 0.991 (inactive) | 0.915 (inactive)
CCCN(CCC)CCc1cccc2c1CC(=O)N2 [Ropinirole hydrochloride] (20 µM) | 1.07 | 0.95 | 0.961 | 1.02 | 1.08 (inactive) | 1 (inactive) | 1 (inactive) | 0.952 (inactive) | 1.02 (inactive) | 0.978 (inactive) | 0.986 (inactive) | 1.02 (inactive)
Cc1c(O)cccc1C(=O)N[C@@H](CSc1ccccc1)[C@H](O)CN1C[C@H]2CCCC[C@H]2C[C@H]1C(=O)NC(C)(C)C [Nelfinavir mesylate] (20 µM) | 1.07 | 1.09 | 1.01 | 0.967 | 0.979 (inactive) | 0.96 (inactive) | 0.829 (inactive) | 1.05 (inactive) | 1.02 (inactive) | 1.01 (inactive) | 1 (inactive) | 0.894 (inactive)
CO[C@@H]1[C@@H](O[C@@H]2O[C@H](C)[C@@H](O[C@H]3C[C@@](C)(O)[C@@H](O)[C@H](C)O3)[C@H](N(C)C)[C@H]2O)[C@@H](CC=O)C[C@@H](C)[C@@H](O[C@H]2CC[C@H](N(C)C)[C@@H](C)O2)/C=C/C=C/C[C@@H](C)OC(=O)C[C@H]1OC(C)=O [Acetyl spiramycin] (20 µM) | 0.00073 | 1.03 | 0.958 | 0.154 | 0.621 (active) | 0.0194 (active) | 0.153 (active) | 0.875 (inactive) | 1.03 (inactive) | 0.989 (inactive) | 1.03 (inactive) | 0.156 (active)
C=CCOc1ccccc1OCC(O)CNC(C)C (configuration not stated) [Oxprenolol hydrochloride] (20 µM) | 0.929 | 0.97 | 0.986 | 0.945 | 1.02 (inactive) | 1.08 (inactive) | 1.05 (inactive) | 1.01 (inactive) | 1 (inactive) | 1.02 (inactive) | 0.988 (inactive) | 1.04 (inactive)
CC(=O)OCC1=C(C(=O)O)N2C(=O)[C@@H](NC(=O)Cc3cccs3)[C@H]2SC1 [Cephalothin sodium salt] (20 µM) | 0 | 1.29 | 1.11 | 0.125 | 1.1 (inactive) | 0.0346 (active) | 0.0635 (active) | 1.17 (inactive) | 1.02 (inactive) | 1.62 (inactive) | 1.01 (inactive) | 0.0703 (active)
CC1=C(CC(=O)O)c2cc(F)ccc2/C1=C\c1ccc([S+](C)[O-])cc1 (configuration not stated) [Sulindac] (20 µM) | 1.15 | 1.08 | 1.02 | 1.3 | 0.931 (inactive) | 1.04 (inactive) | 1.03 (inactive) | 1.02 (inactive) | 0.951 (inactive) | 0.995 (inactive) | 1.02 (inactive) | 1 (inactive)
OC[C@H](O)C(O)[C@@H](O)CO [L-Arabinitol] (50 µM) | 1.11 | 0.995 | 0.979 | 0.985 | 1 (inactive) | 0.956 (inactive) | 0.939 (inactive) | 1.06 (inactive) | 1.02 (inactive) | 0.981 (inactive) | 0.984 (inactive) | 0.908 (inactive)
Nc1ccc(S(=O)(=O)Nc2ncccn2)cc1 [Sulfadiazine] (20 µM) | 0.978 | 0.939 | 1.06 | 0.958 | 0.966 (inactive) | 0.955 (inactive) | 0.997 (inactive) | 0.976 (inactive) | 1 (inactive) | 1.03 (inactive) | 1.01 (inactive) | 1.02 (inactive)
